The full data set covers some 7,900 targets. This sample favours those with a hit. About 0.6% of all pairs of compound and target were hits.
Compound: NC(=O)Nc1cc(-c2cccc(F)c2)sc1C(=O)N[C@H]1CCCNC1
Test: log2 fold change, soluble protein after heating vs DMSO (PISA); higher = thermal stabilisation; K562 cells, 10 uM, 30 min; active = over 0.2 and 3.5 SD of the protein, either way, in both replicates (recomputed)
In short: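 K562 cells at 2×10^6 cells/mL were treated with 10 μM compound for 30 min. Aliquots were heated for 3 min across 48°C-58°C, pooled, and extracted in PBS with 0.5% NP-40 at 4°C; soluble protein was the supernatant after 21,000xg for 90 min. Soluble protein was quantified by TMTpro 16plex LC-MS/MS with channel sums equalised, and reported as log2 fold change in thermal stability against DMSO controls, with values from duplicates.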

Chain of UniProt Q9P2B2 (Q9P2B2 whole entry, looked up): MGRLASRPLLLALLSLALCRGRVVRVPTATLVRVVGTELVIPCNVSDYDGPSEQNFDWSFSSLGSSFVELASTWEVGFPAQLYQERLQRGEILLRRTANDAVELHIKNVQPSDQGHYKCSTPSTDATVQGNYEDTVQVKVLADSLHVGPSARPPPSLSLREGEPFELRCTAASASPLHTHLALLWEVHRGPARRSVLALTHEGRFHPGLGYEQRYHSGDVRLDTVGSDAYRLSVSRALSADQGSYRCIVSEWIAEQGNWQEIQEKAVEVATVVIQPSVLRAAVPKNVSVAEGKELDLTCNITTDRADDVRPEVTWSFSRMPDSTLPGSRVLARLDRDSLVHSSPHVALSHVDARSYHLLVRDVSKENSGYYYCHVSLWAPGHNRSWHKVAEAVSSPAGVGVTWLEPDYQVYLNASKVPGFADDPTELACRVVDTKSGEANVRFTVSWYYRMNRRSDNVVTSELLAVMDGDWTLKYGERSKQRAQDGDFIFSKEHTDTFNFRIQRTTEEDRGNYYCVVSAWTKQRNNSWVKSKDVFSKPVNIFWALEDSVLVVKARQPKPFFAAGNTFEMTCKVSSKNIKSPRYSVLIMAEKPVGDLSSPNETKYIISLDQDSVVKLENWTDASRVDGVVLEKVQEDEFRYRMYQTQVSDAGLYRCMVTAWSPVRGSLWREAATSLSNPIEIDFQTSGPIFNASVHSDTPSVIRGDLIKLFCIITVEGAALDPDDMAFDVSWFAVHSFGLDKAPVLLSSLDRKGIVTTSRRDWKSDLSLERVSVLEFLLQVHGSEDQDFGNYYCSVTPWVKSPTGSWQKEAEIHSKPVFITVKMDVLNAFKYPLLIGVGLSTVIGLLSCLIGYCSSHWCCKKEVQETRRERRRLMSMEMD
Chain of UniProt P53609 (P53609 whole entry, looked up): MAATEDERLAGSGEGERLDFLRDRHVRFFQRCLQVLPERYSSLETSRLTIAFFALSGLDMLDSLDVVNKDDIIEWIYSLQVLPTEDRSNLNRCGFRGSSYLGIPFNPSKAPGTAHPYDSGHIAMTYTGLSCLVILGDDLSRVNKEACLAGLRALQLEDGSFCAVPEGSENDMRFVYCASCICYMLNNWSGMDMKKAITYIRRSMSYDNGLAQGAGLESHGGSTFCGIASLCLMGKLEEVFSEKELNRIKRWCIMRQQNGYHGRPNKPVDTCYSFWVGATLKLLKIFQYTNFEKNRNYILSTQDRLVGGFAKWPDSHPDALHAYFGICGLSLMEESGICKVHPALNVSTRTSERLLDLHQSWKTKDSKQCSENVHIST
Chain of UniProt Q16537 (Q16537 whole entry, looked up): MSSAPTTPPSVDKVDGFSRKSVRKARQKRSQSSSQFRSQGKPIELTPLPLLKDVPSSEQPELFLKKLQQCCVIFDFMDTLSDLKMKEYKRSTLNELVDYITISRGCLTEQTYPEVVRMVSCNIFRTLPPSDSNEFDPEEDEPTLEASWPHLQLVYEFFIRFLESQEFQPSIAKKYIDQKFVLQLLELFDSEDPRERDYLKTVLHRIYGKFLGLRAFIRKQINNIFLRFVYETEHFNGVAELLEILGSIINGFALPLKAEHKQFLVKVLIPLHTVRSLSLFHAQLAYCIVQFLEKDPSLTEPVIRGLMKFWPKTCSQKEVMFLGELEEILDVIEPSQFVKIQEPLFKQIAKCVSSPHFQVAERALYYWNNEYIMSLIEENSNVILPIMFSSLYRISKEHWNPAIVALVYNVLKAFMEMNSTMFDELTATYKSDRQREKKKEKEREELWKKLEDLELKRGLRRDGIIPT
Chain of UniProt O15162 (O15162 whole entry, looked up): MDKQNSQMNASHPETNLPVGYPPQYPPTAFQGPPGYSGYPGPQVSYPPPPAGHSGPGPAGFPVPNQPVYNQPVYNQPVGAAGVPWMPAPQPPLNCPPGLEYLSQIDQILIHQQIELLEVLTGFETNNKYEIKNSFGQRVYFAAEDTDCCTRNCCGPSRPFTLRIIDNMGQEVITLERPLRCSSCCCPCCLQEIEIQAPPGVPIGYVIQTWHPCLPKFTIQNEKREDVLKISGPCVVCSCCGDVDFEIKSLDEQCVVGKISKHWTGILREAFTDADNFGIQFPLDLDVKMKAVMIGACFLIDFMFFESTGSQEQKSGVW
Chain of UniProt Q9Y2Y1 (Q9Y2Y1 whole entry, looked up): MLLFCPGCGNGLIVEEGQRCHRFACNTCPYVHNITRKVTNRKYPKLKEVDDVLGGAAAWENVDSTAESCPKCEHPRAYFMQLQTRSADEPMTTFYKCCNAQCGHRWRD
Chain of UniProt O00625 (O00625 whole entry, looked up): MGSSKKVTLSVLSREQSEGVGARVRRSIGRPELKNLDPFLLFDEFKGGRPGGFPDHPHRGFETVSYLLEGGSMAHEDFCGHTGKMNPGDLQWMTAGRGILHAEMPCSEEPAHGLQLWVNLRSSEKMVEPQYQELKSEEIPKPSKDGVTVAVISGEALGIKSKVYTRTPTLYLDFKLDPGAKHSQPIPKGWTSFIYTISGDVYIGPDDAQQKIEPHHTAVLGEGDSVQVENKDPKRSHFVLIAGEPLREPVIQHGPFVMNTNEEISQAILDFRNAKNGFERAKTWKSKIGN
Chain of UniProt O15305 (O15305 whole entry, looked up): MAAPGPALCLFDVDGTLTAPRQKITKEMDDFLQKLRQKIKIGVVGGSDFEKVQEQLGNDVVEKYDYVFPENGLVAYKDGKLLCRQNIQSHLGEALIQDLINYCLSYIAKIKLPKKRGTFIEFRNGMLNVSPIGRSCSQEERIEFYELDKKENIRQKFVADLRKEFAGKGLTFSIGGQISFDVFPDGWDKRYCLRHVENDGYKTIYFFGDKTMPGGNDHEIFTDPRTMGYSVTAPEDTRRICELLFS
Chain of UniProt Q5VU43 (Q5VU43 whole entry, looked up): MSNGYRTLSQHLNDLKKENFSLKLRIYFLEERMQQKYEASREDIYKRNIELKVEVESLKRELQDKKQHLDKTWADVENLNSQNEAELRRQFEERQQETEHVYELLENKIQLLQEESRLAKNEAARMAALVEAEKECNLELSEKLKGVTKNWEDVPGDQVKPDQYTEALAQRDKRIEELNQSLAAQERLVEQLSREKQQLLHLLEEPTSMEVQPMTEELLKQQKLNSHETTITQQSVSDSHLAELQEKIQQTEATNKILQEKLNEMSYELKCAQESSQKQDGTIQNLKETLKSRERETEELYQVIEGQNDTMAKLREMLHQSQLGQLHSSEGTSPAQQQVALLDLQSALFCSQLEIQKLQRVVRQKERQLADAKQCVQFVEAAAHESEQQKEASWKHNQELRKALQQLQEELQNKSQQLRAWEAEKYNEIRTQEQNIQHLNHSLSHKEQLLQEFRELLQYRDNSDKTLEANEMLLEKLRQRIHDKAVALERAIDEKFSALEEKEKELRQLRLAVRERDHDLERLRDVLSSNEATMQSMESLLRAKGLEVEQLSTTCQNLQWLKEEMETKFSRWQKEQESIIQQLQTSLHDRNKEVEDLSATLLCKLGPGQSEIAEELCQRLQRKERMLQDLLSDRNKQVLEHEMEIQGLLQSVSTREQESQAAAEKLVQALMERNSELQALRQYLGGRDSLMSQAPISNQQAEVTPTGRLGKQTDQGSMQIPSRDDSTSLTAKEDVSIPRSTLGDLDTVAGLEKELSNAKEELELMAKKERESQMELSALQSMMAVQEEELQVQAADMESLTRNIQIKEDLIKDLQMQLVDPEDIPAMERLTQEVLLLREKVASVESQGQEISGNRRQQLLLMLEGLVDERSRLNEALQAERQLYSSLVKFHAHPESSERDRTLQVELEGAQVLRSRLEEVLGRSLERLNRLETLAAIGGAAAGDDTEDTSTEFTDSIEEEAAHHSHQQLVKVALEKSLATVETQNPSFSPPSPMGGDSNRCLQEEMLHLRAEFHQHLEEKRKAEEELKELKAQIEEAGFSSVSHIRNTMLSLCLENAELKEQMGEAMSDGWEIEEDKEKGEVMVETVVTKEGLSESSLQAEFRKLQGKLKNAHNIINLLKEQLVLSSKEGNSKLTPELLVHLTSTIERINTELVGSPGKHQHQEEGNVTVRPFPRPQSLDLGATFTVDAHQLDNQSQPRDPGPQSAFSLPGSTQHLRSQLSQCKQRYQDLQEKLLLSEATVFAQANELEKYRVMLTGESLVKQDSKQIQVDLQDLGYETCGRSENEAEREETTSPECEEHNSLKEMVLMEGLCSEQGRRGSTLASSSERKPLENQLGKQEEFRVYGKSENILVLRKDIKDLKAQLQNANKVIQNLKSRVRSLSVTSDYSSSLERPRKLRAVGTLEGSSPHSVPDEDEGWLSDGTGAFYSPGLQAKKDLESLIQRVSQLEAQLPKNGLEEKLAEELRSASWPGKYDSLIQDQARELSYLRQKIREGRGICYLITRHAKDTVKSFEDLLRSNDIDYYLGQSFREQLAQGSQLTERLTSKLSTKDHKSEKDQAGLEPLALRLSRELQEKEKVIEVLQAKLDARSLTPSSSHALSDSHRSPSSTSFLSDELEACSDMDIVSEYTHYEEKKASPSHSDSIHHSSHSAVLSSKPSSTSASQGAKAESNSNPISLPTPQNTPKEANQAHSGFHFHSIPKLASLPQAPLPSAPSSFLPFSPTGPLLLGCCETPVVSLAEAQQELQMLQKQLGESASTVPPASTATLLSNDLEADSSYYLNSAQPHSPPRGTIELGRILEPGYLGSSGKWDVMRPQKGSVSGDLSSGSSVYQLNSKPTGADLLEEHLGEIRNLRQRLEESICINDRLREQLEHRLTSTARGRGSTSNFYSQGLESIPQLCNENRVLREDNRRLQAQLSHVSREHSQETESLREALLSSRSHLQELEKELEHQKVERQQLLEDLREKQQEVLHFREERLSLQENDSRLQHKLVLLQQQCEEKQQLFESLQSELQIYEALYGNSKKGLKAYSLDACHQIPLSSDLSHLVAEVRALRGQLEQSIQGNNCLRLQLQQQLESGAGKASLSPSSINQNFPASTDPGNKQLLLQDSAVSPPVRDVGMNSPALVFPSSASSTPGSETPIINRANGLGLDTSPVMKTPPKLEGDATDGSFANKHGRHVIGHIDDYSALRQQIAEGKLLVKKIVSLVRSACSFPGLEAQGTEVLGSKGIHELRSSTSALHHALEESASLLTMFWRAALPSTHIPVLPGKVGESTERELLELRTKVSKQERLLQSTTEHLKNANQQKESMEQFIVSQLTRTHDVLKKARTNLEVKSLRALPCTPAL

log2 fold change, inactive:
PYGB (UniProt P11216) 0.209
PRKCB isoform 2 (UniProt P05771) -0.052
PCYT1B (UniProt Q9Y5K3) -0.019
PRPSAP2 (UniProt O60256) -0.146
POGLUT1 (UniProt Q8NBL1) -0.043
PSMC2 (UniProt P35998) 0.014
PDE4DIP isoform 4 (UniProt Q5VU43) 0.113
PCGF2 (UniProt P35227) -0.164
POLR3K (UniProt Q9Y2Y1) 0.045
PTTG1IP (UniProt P53801) -0.033
PPP6R1 (UniProt Q9UPN7) 0.023
PIGG (UniProt Q5H8A4) -0.046
POLR2K (UniProt P53803) -0.04
PSME4 (UniProt Q14997) 0.047
PPP1R35 (UniProt Q8TAP8) 0.054
PMPCA (UniProt Q10713) -0.091
PPP1CA (UniProt P62136) -0.036
PLSCR1 (UniProt O15162) -0.092
PDS5A (UniProt Q29RF7) -0.076
PGGT1B (UniProt P53609) -0.048
PKN2 (UniProt Q16513) -0.055
PMM2 (UniProt O15305) 0.022
PLCG1 isoform 2 (UniProt P19174) 0.01
PISD (UniProt Q9UG56) 0.023
PPIL2 (UniProt Q13356) -0.069
PCK2 (UniProt Q16822) 0
PSMC6 (UniProt P62333) 0.007
PSMD8 (UniProt P48556) -0.035
PPP2R5E (UniProt Q16537) 0.015
PRKCE (UniProt Q02156) -0.068
PIR (UniProt O00625) -0.047
PELO (UniProt Q9BRX2) -0.028
PTGFRN (UniProt Q9P2B2) -0.115
PTGR2 (UniProt Q8N8N7) -0.039
QKI (UniProt Q96PU8) -0.057
PARP16 isoform 3 (UniProt Q8N5Y8) 0.116

log2 fold change, active:
PRKAR2B (UniProt P31323) -0.964
